# Screening results (PubChem)
# This is a sample that favours compounds with a hit; in the whole collection about 7.3% have one here.
# SMN2 splice up: SMN2 splice variant enhancement; HEK293 SMN2-luciferase splicing reporter, luminescence, 30-36 h; actives 2.8% (n = 210,000); AID 1458; Potency, µM (doses to about 46.1 µM), usual class: activators; note: nearly all actives have a fitted effect of over 55% in size
#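 qHTS luciferase splicing reporter: luminescence rises when SMN2 exon 7 is included in transfected HEK293 cells. Compound exposure lasted 30-36 h at 37C, with 4.5 mM final sodium butyrate as control, followed by a ONE-Glo read.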
# ELG1 genotox: induces genotoxicity in HEK293T cells with luciferase-tagged ELG1; HEK293T ELG1-luciferase reporter, luminescence, 16 h; Potency, µM (series often up to 46 µM), usual class: activators; actives 1.3% (n = 330,000); AID 504466; note: nearly all actives have a fitted effect of over 60% in size
#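 16 hr compound incubation (37 °C, 5% CO2) of HEK293T cells carrying luciferase-tagged ELG1; luciferase then measured by ONE-Glo luminescence after 30 min at RT.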
# FLuc counter: inhibits or activates purified firefly luciferase, miR-21 counter-screen. P08659. purified FLuc, Km substrates, luminescence inhibition. Potency, µM (highest dose often 57.5 µM), hits mostly inhibitors. actives 6.9% (n = 360,000); note: nearly all actives have a fitted effect of over 55% in size
# Target sequence (P08659 whole entry, looked up): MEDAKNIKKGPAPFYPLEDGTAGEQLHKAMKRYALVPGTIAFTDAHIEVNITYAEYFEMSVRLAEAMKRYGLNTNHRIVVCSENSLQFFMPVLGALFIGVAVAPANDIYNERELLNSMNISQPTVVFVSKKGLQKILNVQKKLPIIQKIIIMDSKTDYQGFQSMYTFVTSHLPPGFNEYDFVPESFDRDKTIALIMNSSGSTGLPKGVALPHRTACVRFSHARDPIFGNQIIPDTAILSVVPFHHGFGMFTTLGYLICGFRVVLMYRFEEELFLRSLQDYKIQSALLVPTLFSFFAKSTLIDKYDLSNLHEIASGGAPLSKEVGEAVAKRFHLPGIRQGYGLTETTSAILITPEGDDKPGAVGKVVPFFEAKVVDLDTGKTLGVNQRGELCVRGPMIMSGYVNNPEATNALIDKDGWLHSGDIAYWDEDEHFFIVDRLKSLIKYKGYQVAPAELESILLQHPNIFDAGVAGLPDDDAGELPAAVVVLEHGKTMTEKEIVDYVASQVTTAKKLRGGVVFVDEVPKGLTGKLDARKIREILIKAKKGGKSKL
#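 Purified P. pyralis luciferase, 10 nM final, with Km-level 10 uM D-luciferin and 10 uM ATP in 50 mM Tris acetate pH 7.5, 10 mM Mg acetate, 0.01% Tween-20, 0.05% BSA; 6-point qHTS titration about 60 µM downward; luminescence read.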
# Luc counter: Kinase-Glo luciferase inhibition (counter-screen); Potency, µM (doses to about 38.3 µM), usual class: inhibitors; actives 0.28% (n = 200,000); AID 1379; Kinase-Glo luciferase, ATP luminescence, 8 min; Q27757; note: nearly all actives have a fitted effect of over 60% in size
#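 Recombinant Kinase-Glo luciferase, 10 uM ATP (linear range), luciferin; imidazole pH 7.2 / KCl / MgCl2 / Tween / BSA buffer; 8 min RT; luminescence.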
# Rab9 promoter act: Rab9 promoter activation; Potency, µM (highest dose often 9.22 µM), hits mostly activators; actives 2.8% (n = 320,000); Huh7 Rab9 promoter-luciferase reporter, luminescence, 24 h; note: nearly all actives have a fitted effect of over 60% in size
#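 Promoter activation is measured as luciferase luminescence in Huh7 cells stably transfected with a Rab9 promoter–luciferase construct, following 24 h compound exposure at 37 °C and 10 min reagent incubation at ambient temperature.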
# NPC1 prom act: activators of NPC1 promoter | Huh7 NPC1 promoter luciferase reporter, 24 h | Potency, µM (doses to about 9.22 µM), most hits filed as activators | actives 2.4% (n = 320,000); note: nearly all actives have a fitted effect of over 60% in size
#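 Compounds in DMSO were transferred onto Huh7 NPC1-luciferase reporter cells pre-incubated 2 h; after 24 h at 37 °C, Amplite reagent was dispensed and luminescence recorded 10 min later.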
# Hits are given with their value; - = inactive; ? = inconclusive; . = no result given; [ ] = remark or other dose. Calls come from the whole dose curve; as a rule, active = well fitted curve in the direction sought with a large enough effect; inconclusive = small, poorly fitted or top-dose-only effect, or another doubt; inactive = no such curve, though single readings can be large; an effect the other way counts as inactive or inconclusive.
SMILES,SMN2 splice up,ELG1 genotox,FLuc counter,Luc counter,Rab9 promoter act,NPC1 prom act
Cc1ccc(-n2cccc2/C=C2/C(=N)N3C(=NC2=O)SN=C3S(C)(=O)=O)cc1,-,-,19µM,-,-,-
C=CCn1c(-c2ccccc2)c[nH]c1=S,-,13µM,27µM,-,-,-
Cc1ccn2cc(CSc3ccccc3N)nc2c1,?,?,11µM,-,0.63µM,2.2µM
COc1ccc(/C(C)=N/N2C(=O)c3ccccc3NC2c2ccc(O)c(OC)c2)cc1 (stereo not drawn),.,?,13µM,.,?,-
COc1ccc(CSc2nnc(SCc3ccc([N+](=O)[O-])cc3)s2)cc1,-,-,-,-,-,-
CSc1ncccc1C(=O)OCC(=O)c1ccccc1Br,-,-,8.5µM,-,-,-
CC(C)(C)NC(=O)CCCSc1nc2ccccc2s1,?,?,15µM,-,1.8µM,?
CC1CCN(c2oc(-c3ccc(F)cc3)nc2C#N)CC1,.,-,?,.,-[1.84 µM],-
COc1ccc(-c2nnc(-c3cc4ccccc4oc3=O)o2)cc1,?,-,-,-,-,-
CCc1cccc(C)c1NC(=O)Cn1c(=O)cc(C(F)(F)F)c2c(C)nn(C)c21,.,.,-,.,.,.
Cc1cc(N2CCOCC2)n2ncc(-c3ccccc3Cl)c2n1,.,9.2µM,2.69µM,.,2.51µM,2.51µM
O=C(Cc1ccc(Cl)cc1)Nc1ccccc1C(=O)Nc1ccc(C(=O)O)cc1,-,-,-,-,-,-
CCN(CC)S(=O)(=O)c1ccc(C(=O)NCCSc2c(-c3ccc(OC)cc3)[nH]c3ccccc23)cc1,-,.,-,.,.,.
CCCCCCCCSc1nnc(-c2ccc(OC)cc2)o1,-,-,-,-,-,-
O=C(Cn1ncc2c3ccccc3n(Cc3ccccc3F)c2c1=O)NCc1ccccc1Cl,-,.,-,.,.,.
COc1cc(O)oc1C=Nc1ccc(C(=O)O)cc1,-,-,-,13µM,-,-
Cc1ccc(OCCOc2cccc(Br)c2)c([N+](=O)[O-])n1,17.8µM,?,?,-,?,?
COC(=O)c1ccc(N=NN2CCCCC2)cc1,14µM,8.2µM,8.5µM,-,2.2µM,2.8µM
CC(C)Oc1ccc(C(=O)Nc2nnc(SCC(=O)N3CCOCC3)s2)cc1,1.4µM,?,0.06µM,-,0.4µM,?
Cc1nc(-c2ccccc2)sc1C(=O)CSc1ccc(Cl)cc1,-,-,-,-,-,-
O=C(c1csnn1)N1CCC2(CC1)CCN(c1ccccc1)CC2,-,.,.,-,.,.
O=C(c1cc2ccccc2oc1=O)N(Cc1ccccc1)C1CCS(=O)(=O)C1 (stereo not drawn),-,?,21.3µM,-,?,?
Cc1ccnc(NC(=O)Cc2ccc(-c3ccccc3)cc2)c1,.,2.31µM,10.7µM,.,-,-
O=C(Nc1ccccc1)Nc1ccc(F)c([N+](=O)[O-])c1,-,-,17µM,-,-,-
O=C(Nc1ccc(C(=O)Nc2ccc(C(=O)Nc3ccc(S(=O)(=O)O)c4cc(S(=O)(=O)O)cc(S(=O)(=O)O)c34)cc2)cc1)Nc1ccc(C(=O)Nc2ccc(C(=O)Nc3ccc(S(=O)(=O)O)c4cc(S(=O)(=O)O)cc(S(=O)(=O)O)c34)cc2)cc1,-,.,.,-,.,.
SMILES,SMN2 splice up,ELG1 genotox,FLuc counter,Luc counter,Rab9 promoter act,NPC1 prom act
Cc1[nH]c2ccccc2c1/C=N/NC(=O)c1ccc(N)cc1,.,-,12µM,.,-,-
CCc1ccc(/C=N/NC(=O)Cc2ccc(OC)c(OC)c2)s1,.,-,-,.,-,-
CC(=O)c1ccc(NC(=O)c2nc3ccccc3nc2N2CCCCC2)cc1,.,.,-,.,.,.
CCOC(=O)c1c(Nc2ccc(OCC)cc2)nnc(-c2ccccc2)c1-c1ccccc1,-,.,-,.,.,.
Cc1cccc(Cn2cc(C(=O)Nc3ccc(F)c(C(F)(F)F)c3)ccc2=O)c1,.,.,-,.,.,.
COc1ccc(NC(=O)c2cc(S(=O)(=O)N3CCCC(C)C3)cn2C)c(OC)c1 (stereo not drawn),.,.,-,.,.,.
COc1cc(NS(C)(=O)=O)ccc1Nc1c2ccccc2nc2ccccc12,-,?,12µM,-,-,-
Cc1cc(C)cc(NC(=O)C(=O)NCCCN2CCCC2=O)c1,.,13µM,?,.,?,?
COc1ccc2nc(/C=N/NC(=O)CCNC(=O)OC(C)(C)C)ccc2c1,.,-,13µM,.,?,?
COc1c(C)cccc1C(=O)Nc1ccc(-c2nc3ccccc3s2)c(Cl)c1,-,.,-,.,.,.
CC1(C)Cc2c(sc3nc(-c4cc5ccccc5o4)n(N)c(=O)c23)CO1,11µM,-,6µM,-,2.8µM,3.2µM
Cc1c(O)ccc(C(=O)COc2ccc(F)cc2)c1O,.,-,12µM,.,5µM,?
O=C(COC(=O)c1ccc(O)cc1O)Nc1ccc2c(c1)OCCO2,.,?,15.1µM,.,-,-
COc1cc(-c2ccc(N=C=O)c(OC)c2)ccc1N=C=O,-,.,.,.,.,.
Cc1c(C(=O)N(Cc2ccc(N(C)C)cc2)CC2CCCO2)oc2ccc(Br)cc12 (stereo not drawn),-,.,-,.,.,.
CCCC(=O)c1ccc(N2CCCCC2)c(F)c1,-,?,13.5µM,-,?,?
